Reference: PubChem BioAssay AID720533 (National Center for Advancing Translational Sciences (NCATS), 2013)
Values joined by “and” are separate entries in the source; they are usually repeats but may differ in a detail not shown here. Equal values may be shown once. Out of some 18,000 compounds screened, about 750 (4.2%) were called active. Inconclusive results (about 13%) are left out. Calls come from the whole dose curve; tested in HEK293 cells. The full list was thinned out, with actives kept by preference. Some structures have more than one record in an assay (separate samples or runs), and their calls can disagree.

test: qHTS for Inhibitors of binding or entry into cells for Lassa Virus; settings: Lassa virus pseudotyped entry inhibition, cell-based qHTS; series mostly up to 49.2 µM; activity change, negative = inhibition: at the top concentration
% is set by controls: 0 for no effect and ±100 for the full control effect; potency is the fitted concentration of half-maximal effect.

Row | Compound | activity change, negative = inhibition | Potency
1 | OCCN1CCN(CC/C=C2\c3ccccc3Sc3ccc(C(F)(F)F)cc32)CC1 | -11% [at 17.8 µM] (inactive) | 
2 | CNCC[C@H](Oc1ccc(C(F)(F)F)cc1)c1ccccc1 |  | inactive and 28.2 µM (active)
3 | Nc1nc2c(nc(Cl)n2C2OC(CO)C(O)C2O)c(=O)[nH]1 (centres undefined) | -8.45% (inactive) | 
4 | CCOC(=O)[C@H](CCc1ccccc1)N[C@@H](C)C(=O)N1CC2(C[C@H]1C(=O)O)SCCS2 | -3.33% (inactive) | 
5 | CO[C@H]1[C@@H](O)[C@H](N)[C@@H](O[C@H]2O[C@H]([C@H](C)N)CC[C@H]2N)[C@H](O)[C@@H]1N(C)C(=O)CN | -19.4% (inactive) | 
6 | CC(=O)c1c(O)c(C)c(O)c(Cc2c(O)c3c(c(C(=O)/C=C\c4ccccc4)c2O)OC(C)(C)C=C3)c1O |  | 15.8 µM (active)
7 | Cc1ccc(-c2cc(=O)c3ccc(Cl)cc3[nH]2)cc1 | 0.446% (inactive) | 
8 | CCC1CN(CCNC(=O)c2cccc(C)n2)Cc2cc(OC)ccc2O1 (centres undefined) | -1.6% (inactive) | 
9 | N#Cc1c(Cl)c(Cl)c(Cl)c(C#N)c1Cl |  | 2.24 µM (active)
10 | COc1ccc(CCNc2ncnc3sc(C(=O)N4CCCC4)c(C)c23)cc1OC | -8.35% (inactive) | 
11 | C=CC1=C2C=C(C3CC3)N(CC(C)C)C=C2C(=O)C(C)(OC(=O)c2ccco2)C1=O (centres undefined) | -4.02% [at 8.59 µM] (inactive) | 
12 | Nc1nc(/C(=C/CC(=O)O)C(=O)N[C@@H]2C(=O)N3C(C(=O)O)=CCS[C@H]23)cs1 | -7.09% (inactive) | 
13 | CN(C)CCc1c[nH]c2ccc(Cn3cncn3)cc12 | 5.48% (inactive) | 
14 | CC1C(O)CC2C(C(=O)O)=CO[C@@H](O[C@H]3OC(CO)C(O)C(O)C3O)C21 (some centres undefined) | -0.42% (inactive) | 
15 | CCc1noc(C)c1C(=O)NCCN1Cc2cc(OC)ccc2OC(CC)C1 (centres undefined) | inactive | 
16 | CC(O)[C@@H](N)C(=O)O (some centres undefined) | -10.8% (inactive) | 
17 | O=C(NCC1Cc2cc(F)cc(-c3cnccn3)c2O1)C1COc2ccccc2O1 (centres undefined) | -10.2% (inactive) | 
18 | O=C(Nc1ccc(C(=O)O)c(O)c1)c1ccccc1 | inactive | 
19 | CCOC(=O)Cn1c(=O)sc2cccc(Cl)c21 | -6.52% (inactive) | 
20 | Cc1nnc(C(=O)NC(C)(C)c2nc(C(=O)NCc3ccc(F)cc3)c(O)c(=O)n2C)o1 | -10.3% (inactive) | 

Row | Compound | activity change, negative = inhibition | Potency
21 | COc1ccc(CCC(=O)c2c(O)cc(OC3OC(CO)C(O)C(O)C3O[C@@H]3OC(C)C(O)C(O)C3O)cc2O)cc1O (some centres undefined) | -1.94% (inactive) | 
22 | COc1ccc([C@@H](NC(=O)C(F)(F)F)C2CCCC=C2c2ccccc2)cc1OC (some centres undefined) | -11.1% [at 8.59 µM] (inactive) | 
23 | CC(C)(Cc1c[nH]c2ccc(Cl)cc12)NCCOc1ccccc1OCC1CC1 |  | 28.2 µM (active)
24 | COc1cc(C(=O)N2CCOCC2)cc(OC)c1OC | inactive | 
25 | Cc1cccc(CNC(=O)c2cnn(-c3nccc(-c4ccccc4F)n3)c2C2CC2)n1 | -0.396% (inactive) | 
26 | CO[C@]1(NC(=O)CSC(F)F)C(=O)N2C(C(=O)O)=C(CSc3nnnn3CCO)CO[C@H]21 | -13.4% (inactive) | 
27 | NC(=O)C(=O)N/N=C/c1ccc([N+](=O)[O-])o1 | -13% (inactive) | 
28 | COc1c(O)cc2oc(-c3ccc(O)c(O)c3)cc(=O)c2c1O | -13.1% (inactive) | 
29 | COCC(=O)Nc1cc(C(=O)N2CCCC(c3ccccc3)CC2)c2c(c1)nc(-c1ccncc1)n2C (centres undefined) | -11.7% (inactive) | 
30 | COc1ccc(C[C@H](N)C(=O)N[C@@H]2[C@H](O)[C@H](n3cnc4c(N(C)C)ncnc43)O[C@@H]2CO)cc1 |  | 2.51 µM (active)
31 | C=CC1=C2C=C(C3CC3)N(C(CO)CO)C=C2C(=O)C(C)(OC(=O)c2ccco2)C1=O (centres undefined) | 4.32% [at 8.59 µM] (inactive) | 
32 | C=C1/C(=C\C=C2\CCCC3(C)C2CCC3C(C)/C=C/C(O)C2CC2)CC(O)CC1O (centres undefined) |  | 10 µM (active)
33 | CCCCCCN1C[C@@H](O)[C@H](n2cc(-c3ccc(F)cc3)nn2)C[C@H]1c1ccccc1 | -27.3% (inactive) | 
34 | C=C(C)C(O)C=CC=Cc1ccccc1 (centres undefined) | 46.4% [at 8.59 µM] (inactive) | 
35 | CC1OC(OCC2OC(Oc3c(-c4ccc(O)c(O)c4)oc4cc(O)cc(O)c4c3=O)C(O)C(O)C2O)[C@@H](O)C(O)C1O (some centres undefined) | -10.4% (inactive) | 
36 | COC(=O)C1=C(C)N(Cc2ccccc2)C(=NCCc2ccccn2)NC1c1cccc(C(F)(F)F)c1 (centres undefined) | -11.6% [at 8.59 µM] (inactive) | 
37 | C#CCN([C@@H](C)C(=O)OCC)S(=O)(=O)c1ccc(Br)cc1F | inactive | 
38 | COc1cccc(CN2CCC3(CC2)c2ccccc2[C@@H](NC(=O)c2ccccc2OC)[C@@H]3O)c1 | -19.8% (inactive) | 
39 | CCC1(C2CCN(Cc3cccnc3)CC2)NC(=O)N(CC2COc3ccccc3O2)C1=O (centres undefined) | inactive | 
